Assay [1] deals with ATP-dependent 6-phosphofructokinase (Trypanosoma brucei brucei) (UniProt O15648). Put plainly: qHTS Assay to Find Inhibitors of T. brucei phosphofructokinase: hit validation (AID 492961).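 Note: luminescence reports ADP formed as PFK phosphorylates fructose-6-phosphate with ATP; % is set by controls: 0 for no effect and ±100 for the full control effect.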 In a few lines: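 Reaction: 0.1 M triethanolamine pH 8.0, 5 mM MgCl2, F6P 0.5 mM, ATP 0.1 mM, PFK 1.25 nM, 45 min RT. Read-out: ADP-Glo luminescence. Analysis: concentration-response fits, classed by r2 and efficacy.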
Sequence of ATP-dependent 6-phosphofructokinase (Trypanosoma brucei brucei) (O15648 whole entry, looked up): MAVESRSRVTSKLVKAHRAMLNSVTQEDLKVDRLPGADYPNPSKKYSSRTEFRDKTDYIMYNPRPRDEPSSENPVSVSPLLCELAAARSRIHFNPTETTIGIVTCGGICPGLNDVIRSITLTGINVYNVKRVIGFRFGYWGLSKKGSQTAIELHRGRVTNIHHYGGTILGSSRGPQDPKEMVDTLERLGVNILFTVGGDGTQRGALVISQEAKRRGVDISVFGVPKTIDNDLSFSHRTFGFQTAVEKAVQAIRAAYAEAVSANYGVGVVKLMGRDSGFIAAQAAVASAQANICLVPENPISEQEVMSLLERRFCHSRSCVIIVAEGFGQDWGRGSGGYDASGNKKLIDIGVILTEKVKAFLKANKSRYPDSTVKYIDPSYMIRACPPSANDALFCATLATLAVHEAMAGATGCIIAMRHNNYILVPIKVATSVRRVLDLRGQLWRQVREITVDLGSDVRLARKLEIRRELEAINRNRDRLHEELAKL
Background: qHTS replaces the single test concentration by a dilution series.

Assay [2] can be described thus: qHTS profiling for inhibitors of Plasmodium falciparum proliferation (AID 504749).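 For activity, negative = inhibition: 0% = DMSO vehicle and full inhibition = artemisinin control.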 For all read-outs here: nearly all actives have a fitted effect of over 60% in size. Note: potency is the fitted concentration of half-maximal effect. To be noted: P. falciparum in erythrocytes, SYBR Green DNA, 72 h; for activity, negative = inhibition: at 28.7 µM (top of the series). In a few lines: (§1)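 Fluorescence of SYBR Green-bound parasite DNA, read at 485/535 nm, served as the growth measure. Infected erythrocytes were cultured with compound 72 h; artemisinin (0.29 uM) and DMSO wells defined the normalization range.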

Assay [3] has as its system 3D7. Described as above. To be noted: P. falciparum in erythrocytes, SYBR Green DNA, 72 h; series mostly up to 28.7 µM. In a few lines: as §1
Assay [4] has as its system AA1029. Described as above. To be noted: P. falciparum in erythrocytes, SYBR Green DNA, 72 h; series mostly up to 28.7 µM. The method in brief:
as §1

The subject of assay [5] is AS120. The description is as above. To be noted: P. falciparum in erythrocytes, SYBR Green DNA, 72 h; series mostly up to 28.7 µM. In a few lines: as §1
Assay [6] has as its system ATS189. Described as above. To be noted: P. falciparum in erythrocytes, SYBR Green DNA, 72 h; series mostly up to 28.7 µM. In a few lines:
as §1

Assay [7] concerns C2A. The description is as above. To be noted: P. falciparum in erythrocytes, SYBR Green DNA, 72 h; series mostly up to 28.7 µM. The method in brief:
as §1

For assay [8], the system named is CP185. Described as above. To be noted: P. falciparum in erythrocytes, SYBR Green DNA, 72 h; series mostly up to 28.7 µM. In a few lines: as §1
Assay [9] deals with CP191. The assay is described as above. To be noted: P. falciparum in erythrocytes, SYBR Green DNA, 72 h; series mostly up to 28.7 µM. The method in brief: as §1
Assay [10] has as its system CP192. Described as above. To be noted: P. falciparum in erythrocytes, SYBR Green DNA, 72 h; series mostly up to 28.7 µM. The method in brief:
as §1

The test system of assay [11] is CP194. The assay is described as above. To be noted: P. falciparum in erythrocytes, SYBR Green DNA, 72 h; series mostly up to 28.7 µM. In a few lines:
as §1

The test system of assay [12] is CP211. Described as above. To be noted: P. falciparum in erythrocytes, SYBR Green DNA, 72 h; series mostly up to 28.7 µM. In a few lines: as §1
The test system of assay [13] is CP217. The assay is described as above. To be noted: P. falciparum in erythrocytes, SYBR Green DNA, 72 h; series mostly up to 28.7 µM. The method in brief:
as §1

Assay [14] relates to CP237. The assay is described as above. To be noted: P. falciparum in erythrocytes, SYBR Green DNA, 72 h; series mostly up to 28.7 µM. In a few lines:
as §1

For assay [15], the system named is CP238. Described as above. To be noted: P. falciparum in erythrocytes, SYBR Green DNA, 72 h; series mostly up to 28.7 µM. In a few lines: as §1
Assay [16] concerns CP247. The description is as above. To be noted: P. falciparum in erythrocytes, SYBR Green DNA, 72 h; series mostly up to 28.7 µM. In a few lines:
as §1

For assay [17], the system named is CP252. The assay is described as above. To be noted: P. falciparum in erythrocytes, SYBR Green DNA, 72 h; series mostly up to 28.7 µM. The method in brief: as §1
Assay [18] has as its system CP286. The assay is described as above. To be noted: P. falciparum in erythrocytes, SYBR Green DNA, 72 h; series mostly up to 28.7 µM. The method in brief: as §1
Assay [19] deals with Dd2. The assay is described as above. To be noted: P. falciparum in erythrocytes, SYBR Green DNA, 72 h; series mostly up to 28.7 µM. The method in brief:
as §1

The subject of assay [20] is P94_40. The assay is described as above. To be noted: P. falciparum in erythrocytes, SYBR Green DNA, 72 h; series mostly up to 28.7 µM. In a few lines: as §1

Inconclusive results are not listed. A number with no mark means an inactive call. The source made the active and inactive calls. Calls come from the whole dose curve; as a rule, active = well fitted curve in the direction sought with a large enough effect; inconclusive = small, poorly fitted or top-dose-only effect, or another doubt; inactive = no such curve, though single readings can be large; an effect the other way counts as inactive or inconclusive.

This passage reports Potency and activity, negative = inhibition results from PubChem BioAssay (NCATS).

Consider `CC[C@@]1(O)CC2CN(CCc3c([nH]c4ccccc34)[C@](C(=O)OC)(c3cc4c(cc3OC)N(C)C3[C@@](O)(C(=O)OC)C(OC(C)=O)[C@]5(CC)C=CCN6CC[C@@]43C65)C2)C1` (stereo partly drawn), for which the Potency entry in assay [1] is “inactive”. Besides, the Potency was 2.51 µM (active) in [2] (parasite line A); 1.12 µM (active) in assay [2] (parasite line B); 2 µM (active) in assay [3]; 3.16 µM (active) in [4]; 2.82 µM (active) in assay [5]; 3.98 µM (active) in assay [6]. The Potency in [7] was 2.82 µM (active); in assay [8], 2.24 µM (active); in assay [9], 2.82 µM (active); in [10], 3.38 µM (active); in assay [11] it was 3.79 µM (active); in [12] it was 2.69 µM (active). The Potency in assay [13] is 3.55 µM (active); in [14], 794 nM (active); in assay [15] it was 3.16 µM (active); in assay [16], 1.12 µM (active); in [17], 3.55 µM (active); in [18] it was 0.794 µM (active). The Potency in assay [19] was 355 nM (active); in [20] it was 3.55 µM (active).
As for `C=C(CC[C@@H](C)[C@H]1CCC2[C@]1(C)CC[C@]13C[C@@]14CCC(OC(=O)/C=C/c1ccc(O)c(OC)c1)C(C)(C)[C@@H]4CC[C@@]23C)C(C)C` (stereo partly drawn), the Potency entry in assay [1], in [3], in assay [4], in [5], in [6] and in [7] was “inactive” each time. The Potency entry in assay [8], in [9], in [10], in assay [11], in assay [12] and in assay [13] was “inactive” throughout. Besides, the Potency result in assay [14], in assay [15], in assay [16], in [17], in assay [18] and in [19] was “inactive” each time. Besides, in assay [20], the Potency result was “inactive”. The activity, negative = inhibition in assay [2] (parasite line A) is 3.06%; in assay [2] (parasite line B), 1.72%.
For the molecule `C[C@]12C=CC(=O)N[C@@H]1CC[C@@H]1C2CC[C@]2(C)C(C(=O)Nc3cc(C(F)(F)F)ccc3C(F)(F)F)CC[C@@H]12` (stereo partly drawn), the Potency entry in assay [1], in assay [4], in assay [5], in [6], in assay [7] and in assay [8] was “inactive” in each case. Further, the Potency result in assay [9], in assay [10], in assay [11], in assay [12], in assay [13] and in assay [15] was “inactive” throughout. Further, the Potency result in assay [16], in assay [17], in assay [19] and in assay [20] was “inactive” each time. Moreover, the activity, negative = inhibition in assay [2] (parasite line A) is -5.45%. Moreover, the Potency in assay [2] (parasite line B) was 11.2 µM (active); in [3], 5.62 µM (active); in [14], 5010 nM (active); in [18] it was 6.31 µM (active).
Consider `Nc1nc(/C(=C/CC(=O)O)C(=O)NC2C(=O)N3C(C(=O)O)=CCSC23)cs1` (stereo not drawn), for which the Potency entry in assay [1], in [3], in [4], in assay [5], in [6] and in [7] was “inactive” in each case. Besides, the Potency result in assay [8], in [9], in assay [10], in [11], in [12] and in assay [13] was “inactive” in each case. For the same molecule, the Potency result in [14], in assay [15], in assay [16], in [17], in assay [18] and in assay [19] was “inactive” each time. In addition, the Potency entry in assay [20] was “inactive”. In addition, the activity, negative = inhibition in [2] (parasite line A) is -3.7%; in assay [2] (parasite line B), 3.34%.
Regarding `CCCCCOC(=O)Nc1nc(=O)n(C2O[C@H](C)[C@@H](O)[C@@H]2O)cc1F` (stereo partly drawn), the Potency result in assay [1], in assay [3], in assay [4], in assay [5], in assay [6] and in assay [7] was “inactive” throughout. The Potency entry in assay [8], in assay [10], in assay [11], in assay [12], in assay [13] and in assay [15] was “inactive” each time. For the same molecule, the Potency entry in [17], in assay [18], in assay [19] and in assay [20] was “inactive” in each case. Besides, the results for the activity, negative = inhibition in [2] (parasite line A) and in assay [2] (parasite line B) were -10.4% and 12.5%, respectively. Besides, the Potency in assay [9] was 8.91 µM (active).
For `N#C/C(=C1/SCC(c2ccccc2Cl)S1)n1ccnc1` (stereo not drawn), the Potency result in assay [1], in assay [3], in assay [4], in assay [6], in assay [7] and in [8] was “inactive” throughout. In addition, the Potency entry in [9], in [10], in assay [11], in [12], in assay [13] and in assay [14] was “inactive” in each case. Moreover, the Potency result in assay [15], in assay [16], in assay [17], in assay [18], in [19] and in assay [20] was “inactive” in each case. For the same molecule, the results for the activity, negative = inhibition in assay [2] (parasite line A) and in [2] (parasite line B) were -5.78% and -14.7%, respectively.
